This passage reports Percent Effect results from ChEMBL document CHEMBL3988442, “University of Dundee, Small-Polar-MMV Screening Library” (2021).

Assay [1] deals with T1, Aspartate--tRNA(Asp/Asn) ligase (Mycobacterium tuberculosis (strain ATCC 25618 / H37Rv)) (UniProt P9WFW3).
T1 sequence (whole entry): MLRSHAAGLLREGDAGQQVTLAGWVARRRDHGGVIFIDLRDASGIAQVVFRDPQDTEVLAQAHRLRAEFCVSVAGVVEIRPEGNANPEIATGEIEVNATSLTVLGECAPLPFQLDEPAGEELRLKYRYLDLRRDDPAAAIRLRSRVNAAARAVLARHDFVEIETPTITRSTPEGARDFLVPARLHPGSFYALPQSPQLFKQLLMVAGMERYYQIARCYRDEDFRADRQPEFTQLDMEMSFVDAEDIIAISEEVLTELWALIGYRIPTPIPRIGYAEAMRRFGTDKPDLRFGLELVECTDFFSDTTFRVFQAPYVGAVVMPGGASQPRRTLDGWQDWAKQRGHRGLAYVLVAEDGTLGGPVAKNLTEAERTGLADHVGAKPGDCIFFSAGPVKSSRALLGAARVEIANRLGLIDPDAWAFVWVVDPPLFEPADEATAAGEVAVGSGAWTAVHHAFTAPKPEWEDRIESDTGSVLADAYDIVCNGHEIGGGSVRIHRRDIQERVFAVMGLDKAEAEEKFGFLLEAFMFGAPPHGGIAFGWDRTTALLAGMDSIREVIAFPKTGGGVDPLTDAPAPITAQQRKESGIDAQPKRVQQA
Nature of the assay: Assay for Asp RNA synthetase-1 from Mycobacterium tuberculosis. The format is functional. More on the design: scale not given: direction of the effect not stated beside the values. The conditions noted are these: 30 µM.

Assay [2] deals with Shiga toxin 2 (Escherichia coli O157:H7) (UniProt P09385+P09386). Nature of the assay: E. coli 0.157:H7 Shiga Toxin SOP - stx2 screening assay. The format is functional. More on the design: scale not given: direction of the effect not stated beside the values. The conditions noted are these: 30 µM.

As to `CN(Cc1ccsc1)C(=O)Nc1cccnc1N1CCCC1`, the Percent Effect in assay [1] was 1.88%; in assay [2], -69.4%.
As for `CC(C)(C)n1cc(C(=O)N2CCN(Cc3ccccc3F)CC2)cn1`, the Percent Effect in assay [1] was -1.61%; in assay [2], 20.1%.
On to `O=C(NCc1ccccc1CN1CCC(O)CC1)Nc1ccncc1`, for which the Percent Effect in assay [1] is -0.167%; in assay [2] it was -42%.
For the compound `O=C(CCC1CCCC1)N1CCC(c2ncc3c(n2)CCNC3)CC1`, the figures for the Percent Effect in assay [1] and in assay [2] were -3.47% and -54.5%, respectively.
As for `CCc1ccc(CN(CCCn2ccnc2)Cc2ccc(C)s2)o1`, the Percent Effect in assay [1] is 2.1%; in assay [2], -1.1%.
For the compound `CN(CC1CCCCC1)C(=O)c1ccc(-n2ncc(C#N)c2N)cc1`, the Percent Effect in assay [1] is -2.55%; in assay [2] it was -24.4%.
Regarding `CN(CC(=O)N1CCN(c2ncccn2)CC1)c1ccc(Cl)cn1`, the Percent Effect in assay [1] is -2%; in assay [2] it was -0.376%.
As to `COc1ccc(Br)c(C(=O)NCC2CCN(S(=O)(=O)C3CC3)CC2)c1`, the Percent Effect in assay [1] was -8.22%; in assay [2], -0.843%.
In the same order, the values of `Fc1ccc(-c2cnc(CN3CCCC3Cn3cccn3)o2)cc1` (stereo not given) are -1.83% and 8.21%.
For `CCc1cc(O)nc(C2CCCN2C(=O)c2cccnc2)n1` (stereo not given), the values for the Percent Effect in assay [1] and in assay [2] were 2.54% and 2.33%, respectively.
For the compound `CN(C)C(=O)N1CCc2c(nnn2C)C1COCc1ccccc1` (stereo not given), the Percent Effect in assay [1] was 1.92%; in assay [2] it was -16.6%.
The like results for `Cc1ccc(C(=O)NS(=O)(=O)c2cccc3cnccc23)c(=O)[nH]1` were, in that order, 1.11% and 1.19%.
As to `Cc1nc(C)n(C2CCCN(C(=O)c3ccc(F)cc3F)C2)n1` (stereo not given), the Percent Effect in assay [1] was -6.88%; in assay [2], 1.49%.
With `CC(CN1CCOCC1)NC(=O)N(C)Cc1ccc(Cl)s1` (stereo not given), the Percent Effect in assay [1] was 1.38%; in assay [2], -12.6%.
The like results for `Cc1ccc(Oc2ccc(NC(=O)NCC3CCOC3)cn2)cc1C` (stereo not given) were, in that order, 0.322% and -6.2%.
Take `CCc1n[nH]c(C2CN(C(=O)c3ccsc3)CCO2)n1` (stereo not given): the Percent Effect in assay [1] is -7.75%; in assay [2], 21.9%.
As for `O=C(C1CC1)N1CCCC1C1CCN(Cc2ccccc2)CC1` (stereo not given), the Percent Effect in assay [1] was -4.34%; in assay [2], -13.2%.
As to `CC(C)C(=O)N1CCN(Cc2cc(-c3ccncc3)nn2C)CC1`, the Percent Effect in assay [1] was 0.491%; in assay [2] it was -50.3%.
Regarding `CC(C1CC1)N(C(=O)NCCCn1nc2ccccn2c1=O)C1CC1` (stereo not given), the Percent Effect in assay [1] was 1.26%; in assay [2], -15.6%.
For the compound `CC(C)OCCOCc1cccc(NC(=O)NCc2ccccn2)c1`, the Percent Effect in assay [1] was 8.32%; in assay [2], -20.3%.
In the case of `CC(C)c1csc(C2CCCN(C(=O)c3ccc(=O)n(C)n3)C2)n1` (stereo not given), the Percent Effect in assay [1] is -1.11%; in assay [2] it was -6.52%.
`CCc1nc(C2CCCN(C(=O)c3cccc4c3ccn4C)C2)no1` (stereo not given): the results for the Percent Effect in assay [1] and in assay [2] were -0.845% and 4.78%, respectively.
With `Cc1nn(C)c(C)c1C1COCCN1C(=O)c1ccccc1` (stereo not given), the Percent Effect in assay [1] is -8.71%; in assay [2], -37.5%.
For `CC(C)NC(=O)C1CN(C(=O)N2CCCC2)CC12CCOCC2` (stereo not given), the results for the Percent Effect in assay [1] and in assay [2] were -2.03% and 8.24%, respectively.
Turning to `Cc1cnc(Nc2nccnc2C2CCN(C)CC2)s1`, the Percent Effect is -3.37% in assay [1] and -20.6% in assay [2].
As to `COc1ccc(C(O)CNc2c(C#N)c(=O)n(C)c(=O)n2C)cc1` (stereo not given), the Percent Effect was -3.91% in assay [1] and -4.88% in assay [2].
On to `CCN(CC)Cc1ccc(C(=O)N2CCCCC2Cn2cccn2)o1` (stereo not given), for which the results for the Percent Effect in assay [1] and in assay [2] were 3.47% and 1.31%, respectively.
With `CCOc1ccc(Cl)c(C(=O)N2CCN(c3cnccn3)CC2)n1`, the Percent Effect in assay [1] is -1.79%; in assay [2] it was -46.8%.
Turning to `CC(=O)N(Cc1ncc(C)o1)C1CCN(CCCc2cnn(C)c2)C1` (stereo not given), the Percent Effect in assay [1] is 6.13%; in assay [2] it was -33.8%.
For the compound `O=C1COC2(CCN(Cc3ccoc3)CC2)CN1c1ccsc1`, the figures for the Percent Effect in assay [1] and in assay [2] were 4.25% and -18.4%, respectively.
Take `Clc1ccc(-n2cc(CNC3CCc4ncnn4C3)cn2)cc1` (stereo not given): the Percent Effect in assay [1] was -5.31%; in assay [2], -39.9%.
For `CN(C)c1nc2c(c(=O)[nH]1)CCN(C(=O)c1cccc3nccnc13)C2`, the figures for the Percent Effect in assay [1] and in assay [2] were 4.01% and -35%, respectively.
For `O=C(C1CCN(c2snc3ccccc23)CC1)N1CCCCCC1`, the Percent Effect was 3.13% in assay [1] and -32.4% in assay [2].
With `O=C(CSc1ccccn1)N1C[C@H]2CC[C@@H]1CN(Cc1cscn1)C2`, the Percent Effect in assay [1] is -1.93%; in assay [2], -6.72%.
With `Cn1cc2c(n1)C(CNC(=O)Cc1ccsc1)OCC2` (stereo not given), the Percent Effect is -0.539% in assay [1] and -23.6% in assay [2].
The like results for `Cc1ccccc1S(=O)(=O)N1CCCCC1c1ccn[nH]1` (stereo not given) were, in that order, 0.632% and 35.1%.
The like results for `O=C(CCCNC(=O)C1CC1)Nc1cnn(-c2ccccc2Cl)c1` were, in that order, -4.78% and -29.3%.
For `Cc1cnn(CC2CN(Cc3nnc(C4CC4)o3)CCO2)c1` (stereo not given), the Percent Effect in assay [1] is -2.56%; in assay [2], 24.8%.
The like results for `COCC1COCCC12CCN(C(=O)CCc1ccccc1)CC2` (stereo not given) were, in that order, 3.96% and -14.9%.
Turning to `O=C(CS(=O)(=O)c1ccccc1Cl)NC1CCCCNC1=O` (stereo not given), the Percent Effect in assay [1] is -8.65%; in assay [2], 4.72%.
Take `CO[C@H]1CN(Cc2cccc(C#N)c2)[C@@H]2COC[C@H]12`: the Percent Effect in assay [1] was 4.8%; in assay [2], -22.2%.
As to `Cn1cc(CN2CCn3cc(CNC(=O)C4CCC4)nc3C2)cn1`, the Percent Effect is 1.34% in assay [1] and -6.29% in assay [2].
In the same order, the values of `COCc1ccccc1NC(=O)[C@@H]1CCCN1C(=O)c1ccco1` are -0.557% and -2.06%.
As to `COc1ccccc1OC1CCN(Cc2cnc(N(C)C)nc2)CC1`, the Percent Effect in assay [1] was -2.72%; in assay [2], 17.9%.
Consider `CCn1cnnc1CNC(=O)N1CCN(c2cccs2)CC1`, for which the values for the Percent Effect in assay [1] and in assay [2] were -5.34% and -43.6%, respectively.
In the same order, the values of `CCO[C@@H]1CO[C@@]2(CCCN(C(=O)c3ccc(OC)c(F)c3)C2)C1` are 2.11% and -23.8%.
Take `Cc1nc(C)n(C2CCCN(C(=O)c3cc4ccccc4n3C)C2)n1` (stereo not given): the Percent Effect is -0.634% in assay [1] and 15% in assay [2].
The like results for `O=C(CN1CCCC1Cn1cccn1)NC1CCOCC1` (stereo not given) were, in that order, -1.71% and 13.3%.
On to `Cc1nc(N)cc(C2CN(C(=O)c3ccn(C)n3)CCO2)n1` (stereo not given), for which the Percent Effect was -1.09% in assay [1] and 3.51% in assay [2].
Regarding `O=C(NCCCn1cccn1)C1(c2ccc(F)cc2)CC1`, the Percent Effect in assay [1] is -8.14%; in assay [2], -6.77%.
